Screening results: PubChem, several laboratories
HSP90 inh = HSP90 inhibitors, primary screen, cell lysate, luminescence. 290,000 tested, 0.91% active. Rabbit reticulocyte lysate, luciferase refolding luminescence, 3 h. Heat shock protein HSP 90 (rabbit reticulocyte lysate; luciferase refolding). AID 1789, 2009. inhibition, % at 5.6 µM;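 active = inhibition above the screen-wide mean plus 3 SD, computed separately per campaign, cut at about 16% in these data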;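 note: 0% = DMSO wells and 100% = 60 µM geldanamycin wells; inhibitors lower the luminescence because luciferase stays unfolded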
LGR2 antag = inhibitors of bursicon-induced LGR2 CRE-luciferase signal, primary screen, cell-based, HEK293, CRE-luciferase reporter, bursicon stimulation | Drosophila bursicon receptor LGR2 (rickets) | bursicon-stimulated, 4 h | inhibition, % at 9.99 µM | 380,000 tested, 0.35% active | AID 720647, 2013;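 active = drop in luminescence signal, shown as inhibition above about 50% in the replicate tests, limit read from the data, passing the limit was not always enough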;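 note: agonist challenge used bursicon conditioned medium at about half maximal strength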
TWEAK Fn14 block = inhibitors of TWEAK-Fn14 signaling, primary screen, luciferase reporter cells, uHTS; TWEAK-stimulated Fn14 reporter cells, luciferase luminescence, 8 h; inhibition, % at 10 µM; 360,000 tested, 2% active; AID 1159606, 2016; in the data active = inhibition above about 50%
TROY signal inh = inhibitors of TROY-driven NF-kB signaling, primary screen, Q293 LMP1-TROYcd cells, NF-kB luciferase, uHTS | inhibition, % at 10 µM | Q293 LMP1-TROYcd NF-kB luciferase reporter, 4 h | 360,000 tested, 0.98% active | AID 1347056, 2019;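 active = compounds whose plate-normalised and pattern-corrected inhibition of the luciferase reporter signal at the single screening dose is 50% or more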
* marks the source's active call; other numbers are inactive results. Rows were chosen to be rich in hits. Some 2.2% of all compounds tested hit in one or more screens of this group.

Screening Nc1ncnc2c1ccn2[C@@H]1O[C@H](CO)[C@@H](O)[C@H]1O returned LGR2 antag 93*, TWEAK Fn14 block 95* and TROY signal inh 52*.
`COc1ccccc1/C=C1\C(=O)NC(=S)N(c2ccccc2)C1=O` gave HSP90 inh 4, LGR2 antag -4, TWEAK Fn14 block 12 and TROY signal inh -7.
`CC(=O)c1c(C)n(C2CCCCC2)c2ccc(O)cc12` gave HSP90 inh 0, LGR2 antag 25, TWEAK Fn14 block 86* and TROY signal inh 53*.
Fc1ccc(C[n+]2c(-c3ccccc3)cc(-c3ccccc3)cc2-c2ccccc2)cc1 was read as LGR2 antag 14.
Screening O=C(Cc1ccccc1)N1CCCCN2[C@H](CO)[C@@H](c3ccc(-c4ccccc4)cc3)[C@@H]2C1 returned LGR2 antag 18.
For O=[N+]([O-])c1c(Cl)c(Cl)c(Cl)c(Cl)c1Cl the results were LGR2 antag 15, TWEAK Fn14 block 5 and TROY signal inh -1.
COc1ccc(C(=O)O)cc1OC was read as LGR2 antag 5, TWEAK Fn14 block 12 and TROY signal inh -6.
For COc1ccc2c(c1)[nH]c1c(C)nccc12 the results were LGR2 antag 35, TWEAK Fn14 block 65* and TROY signal inh 50.
COc1ccc(OC(=O)N(C)C[C@H]2OCc3ccccc3-c3c(n(C)c4ccccc34)C(=O)N([C@@H](C)CO)C[C@H]2C)cc1 was read as LGR2 antag -7.
CC(C)CCOC(=O)c1c(N)n(CC2CCCO2)c2nc3ccccc3nc12 (centres undefined) was read as HSP90 inh 2, TWEAK Fn14 block 17 and TROY signal inh 1.
`NC(=S)c1cn(C2OC(CO)C(O)C2O)c2ncnc(N)c12` (centres undefined) gave HSP90 inh 3, LGR2 antag 102*, TWEAK Fn14 block 103* and TROY signal inh 68*.
`COC(=O)[C@@H]1[C@@H](CO)[C@@H]2Cn3c(ccc(/C=C/c4ccccc4)c3=O)[C@H]1N2CC1CCCC1` gave LGR2 antag 6.
`C[C@@H]1CN([C@H](C)CO)C(=O)c2c(c3ccccc3n2C)-c2ccccc2CO[C@H]1CN(C)C(=O)Oc1ccccc1` gave LGR2 antag 17.
For CCN1C(=O)/C(=C/c2ccc(N(CC)CC)cc2OC)C(=O)NC1=S the results were HSP90 inh 1, LGR2 antag 10, TWEAK Fn14 block 67* and TROY signal inh 10.
O=C(Cc1ccccc1)N1CCCCN2[C@H](C1)[C@H](c1ccc(C#Cc3ccccc3)cc1)[C@@H]2CO was read as LGR2 antag 9.
`Clc1ccc(C[n+]2c(-c3ccccc3)cc(-c3ccccc3)cc2-c2ccccc2)cc1` gave LGR2 antag 9, TWEAK Fn14 block 73* and TROY signal inh 51*.
CCCCn1c(N)c(C(=O)NCc2cccs2)c2nc3ccccc3nc21 was read as HSP90 inh 5, TWEAK Fn14 block 35 and TROY signal inh 68*.
c1ccc(CN2COC3CCCCCC32)cc1 (centres undefined) was read as TWEAK Fn14 block 4 and TROY signal inh 55*.
CC(=O)O[C@H]1CC[C@]2(C)C3CC[C@@]4(C)C(C[C@@H](O)[C@@H]4O)C3[C@@H](OC(C)=O)C[C@H]2C1 (some centres undefined) was read as LGR2 antag 11, TWEAK Fn14 block -25 and TROY signal inh 3.
Screening COC(=O)C[C@@H]1CC[C@H]2NC[C@H](O)COC[C@@H]2O1 returned LGR2 antag 5.
Screening COC(=O)[C@H]1[C@H](CO)[C@H]2Cn3c(cccc3=O)[C@@H]1N2Cc1nccs1 returned LGR2 antag -2.
`CC1(C)CN=C(NCc2ccccc2)S1` gave HSP90 inh 23*, LGR2 antag -3, TWEAK Fn14 block 16 and TROY signal inh -11.
O=c1[nH]c(=S)[nH]c(O)c1N=Nc1ccc(SC(F)F)cc1 was read as HSP90 inh 1, LGR2 antag 10, TWEAK Fn14 block 58* and TROY signal inh 18.
For O=C(Cc1ccccc1)N1CCCCN2[C@@H](CO)[C@H](c3ccc(-c4ccccc4)cc3)[C@@H]2C1 the results were LGR2 antag 14.
CC(=O)OC(C)(C)/C=C/C(=O)C(C)(O)C1[C@H](O)C[C@@]2(C)C3CC=C4C(CC[C@@H](O)C4(C)C)[C@]3(CO)C(=O)C[C@]12C (some centres undefined) was read as HSP90 inh 0, LGR2 antag 73*, TWEAK Fn14 block 31 and TROY signal inh 61*.
For CC(C)CC#Cc1ccc([C@@H]2[C@@H](CO)N3CCCCN(C(=O)Cc4ccccn4)C[C@H]23)cc1 the results were LGR2 antag -12.
Screening O=C(O)[C@@H]1[C@@H](CO)[C@@H]2Cn3c(ccc(-c4ccncc4)c3=O)[C@H]1N2C(=O)C1CCCC1 returned LGR2 antag -15.
CCOC(=O)c1c(N)n(Cc2ccco2)c2nc3ccccc3nc12 was read as HSP90 inh -2, TWEAK Fn14 block 7 and TROY signal inh 10.
Screening CCCCNC(=O)c1c(N)n(Cc2ccc3c(c2)OCO3)c2nc3ccccc3nc12 returned HSP90 inh -1, LGR2 antag 0, TWEAK Fn14 block 51* and TROY signal inh 59*.
Screening COC(=O)[C@H]1[C@H](CO)[C@H]2Cn3c(cccc3=O)[C@@H]1N2C(=O)C1CC1 returned LGR2 antag -5.
`COc1ccc(Cn2c(N)c(C(=O)NCc3ccco3)c3nc4ccccc4nc32)cc1` gave HSP90 inh 12, TWEAK Fn14 block 43 and TROY signal inh 69*.
Screening Cc1nccc2c1[nH]c1ccc(Br)cc12 returned LGR2 antag 27, TWEAK Fn14 block -13 and TROY signal inh -6.
CCCCn1c(NS(=O)(=O)c2ccc(C)cc2)c(C(=O)OCC)c2nc3ccccc3nc21 was read as HSP90 inh 1, LGR2 antag -7, TWEAK Fn14 block 58* and TROY signal inh 63*.
Screening Cc1cc(C)n(-c2ccc(NN=C(C#N)C#N)cc2)n1 returned HSP90 inh 7, LGR2 antag 82*, TWEAK Fn14 block 84* and TROY signal inh 65*.
